# Many of the other results were omitted from the sample, so hits are more common in it than they were.
# HT1080-NT tox: kills 2HG-producing HT-1080-NT fibrosarcoma cells; HT-1080-NT fibrosarcoma viability, CellTiter-Glo ATP luminescence, 48 h; Potency, µM (titrated, usually from 46.1 µM), without a hit: top-dose activity, negative = less viability, most hits filed as cytotoxic; hit rate 1.6% among 360,000; AID 686970;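 further: NT is the 2HG producing partner of a matched IDH1 knockdown line; potency means the concentration at half of the fitted maximal effect; 0% = DMSO-treated cells and -100% = media-only wells without cells; nearly all actives have a fitted effect of over 55% in size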
#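 Fibrosarcoma NT cells, 750 per well in 5% FBS RPMI, were exposed to compound for 48 hours. Viability: CellTiter-Glo luminescence.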
# TDP1 cell noCPT: qHTS for Inhibitors of human tyrosyl-DNA phosphodiesterase 1 (TDP1): qHTS in cells in absence of CPT | DT40 Tdp1-/- hTDP1 cells, no CPT, ATP luminescence, 48 h | Potency, µM (titrated, usually from 46.2 µM), without a hit: top-dose activity change, negative = growth inhibition, usual class: inhibitors | hit rate 15% among 420,000; further: potency means the concentration at half of the fitted maximal effect; nearly all actives have a fitted effect of over 55% in size
#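 Cells were dispensed at 400 per well, compounds added by pin tool, plates incubated ≥48 hr at 37 °C, then CellTiter-Glo added for 30 min at room temperature before luminescence reading. Line: DT40 Tdp1-/- complemented with hTDP1; camptothecin omitted.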
# HT1080 IDH1KD tx: toxicity to HT-1080 IDH1 knockdown cells (counter line); hit rate 2% among 360,000; Potency, µM (series often up to 46.1 µM), for inactives: top-dose activity, negative = toxicity, most hits filed as cytotoxic; HT-1080 IDH1 knockdown viability, ATP luminescence, 48 h; AID 686971;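 further: potency means the concentration at half of the fitted maximal effect; 0% = DMSO wells and -100% = cell-free medium wells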
#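 Assay cells: HT-1080 with IDH1 knockdown, 750 per well, RPMI/5% FBS. Exposure: 48 h at 37 °C following 2 h pre-incubation. Read: CellTiter-Glo luminescence; fitted concentration-response, curve class assigned.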
# DT40 TDP1 CPT: DT40-hTDP1 cell growth loss with CPT; hit rate 12% among 420,000; chicken DT40 Tdp1-/-;hTDP1 cells + 20 nM CPT, ATP luminescence, 48 h; Potency, µM (doses to about 46.2 µM), without a hit: at the highest dose activity change, negative = growth inhibition, most hits filed as inhibitors; further: potency means the concentration at half of the fitted maximal effect; nearly all actives have a fitted effect of over 55% in size
#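 Cell growth measured by CellTiter-Glo luminescence after a minimum 48 h, 37 C compound exposure with 20 nM CPT in Tdp1-knockout DT40 cells stably expressing hTDP1, seeded 400/well; qHTS titration format.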
# IL1B secr inh: inflammasome signaling inhibition, IL-1 beta readout; THP-1 LPS/ATP IL-1B secretion, AlphaLISA, 16 h; active compounds read low; activity change, % at 57.5 µM; hit rate 4.7% among 360,000; AID 743279; in the data active means activity change below about -50%; inconclusive means mostly about -30% to -49%
#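 THP-1 cells pretreated 1 hr with compounds (up to 57.5 uM final), then stimulated with LPS (250 ng/mL final) plus ATP (1.25 mM final); secreted IL-1B measured by AlphaLISA after 16 hr, decreased signal indicating inhibition.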
# 12-LOX inh: blocks human arachidonate 12S-lipoxygenase; P18054; purified 12hLO, xylenol orange hydroperoxide absorbance; Potency, µM (doses to about 108 µM), for the others: at the highest dose activity change, negative = inhibition, most hits filed as inhibitors; hit rate 1.1% among 580,000; further: potency means the concentration at half of the fitted maximal effect
# Target sequence (P18054 whole entry, looked up): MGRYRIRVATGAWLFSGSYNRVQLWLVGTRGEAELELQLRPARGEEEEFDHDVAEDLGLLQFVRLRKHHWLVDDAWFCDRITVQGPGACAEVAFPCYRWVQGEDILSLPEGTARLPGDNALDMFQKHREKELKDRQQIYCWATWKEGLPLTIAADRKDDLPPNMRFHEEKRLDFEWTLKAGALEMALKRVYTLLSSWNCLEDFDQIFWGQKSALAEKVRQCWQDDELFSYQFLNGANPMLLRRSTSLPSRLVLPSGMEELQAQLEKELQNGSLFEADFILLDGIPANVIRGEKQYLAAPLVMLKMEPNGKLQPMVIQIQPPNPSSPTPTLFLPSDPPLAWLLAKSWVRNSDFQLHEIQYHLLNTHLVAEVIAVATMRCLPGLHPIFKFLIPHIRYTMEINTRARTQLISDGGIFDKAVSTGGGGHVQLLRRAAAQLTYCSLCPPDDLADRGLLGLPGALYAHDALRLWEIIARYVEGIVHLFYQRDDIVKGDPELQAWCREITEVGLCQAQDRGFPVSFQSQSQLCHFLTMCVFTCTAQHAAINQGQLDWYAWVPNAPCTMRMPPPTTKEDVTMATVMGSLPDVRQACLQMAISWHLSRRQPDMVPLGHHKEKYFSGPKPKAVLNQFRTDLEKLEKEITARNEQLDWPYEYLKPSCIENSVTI
#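 Purified human 12hLO (150 nM final) in 25 mM Hepes, 0.01% Triton X-100, pH 7.0 was preincubated 15 min at room temperature with compound. Then 40 uM arachidonic acid was added, 30 min. Hydroperoxide was read by Fe-XO absorbance ratio 573/405 nm.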
# Numbers without * were called inactive; ? = inconclusive; nt = no result shown; [ ] = another dose, or the depositor's remark. Unless noted, the call rests on the fitted dose curve; in most records, active means well fitted curve in the direction sought with a large enough effect; inconclusive means small, poorly fitted or top-dose-only effect, or another doubt; inactive means no such curve, though single readings can be large; an effect the other way counts as inactive or inconclusive. Unless noted, on the % scale 0 is the no-effect control and ±100 the full control effect.
SMILES,HT1080-NT tox,TDP1 cell noCPT,HT1080 IDH1KD tx,DT40 TDP1 CPT,IL1B secr inh,12-LOX inh
COCCNC(=O)C1(C)CCCN(Cc2ccc(Cl)c(Cl)c2)C1 (stereo not drawn),24%,16µM*,7%,21µM*,14,nt
Cc1noc(-c2ccn3c(CNC(=O)Cc4ccccc4Cl)nnc3c2)n1,nt,nt,nt,nt,nt,3%
COc1ccc(N(C)C(=O)c2ccc3c(Cl)c4c(nc3c2)CCCC4)c(OC)c1,?,-29%,?,?,?,-10%
Cc1ccc(C)c(C(C)NC(=O)CC(C)(C(=O)O)c2ccccc2)c1 (stereo not drawn),nt,nt,nt,nt,nt,2%
COc1cccc(NC2C=CS(=O)(=O)C2)c1 (stereo not drawn),6%,7%,7%,7%,-17,-1%
COc1cccc(-c2cc3nc(C)cc(N4CCN(C(=O)c5ccoc5)CC4)n3n2)c1,3%,21µM*,-8%,?,18,-1%
COc1ccc(-c2cn3nc(N4CCCC(C(=O)Nc5cc(C)ccc5C)C4)sc3n2)cc1 (stereo not drawn),nt,16µM*,nt,23µM*,nt,-16%
O=C(Nc1ccc(Br)cc1)c1cc(Br)c(Br)s1,nt,19µM*,nt,?,nt,nt
CC1(C)N=C(c2ccc(F)cc2)C(=O)N1CC(=O)Nc1ccccc1Cl,nt,16µM*,nt,?,nt,-20%
Cc1cccc(C(=O)NC(=S)NNC(=O)COc2ccc(Cl)cc2)c1,-17%,?,-12%,?,26,35µM*
O=C(c1ccc2c(c1)OCCO2)N(Cc1cccnc1)c1nc2c(Cl)cccc2s1,nt,23µM*,nt,?,nt,-20%
O=C(NNC(=S)NC(=O)c1cccnc1)c1ccc(F)cc1,-8%,?,-12%,-26%,-3,?
COC(=O)c1ccccc1N=Nc1c(N)n[nH]c1N,3%,-19%,0%,-1%,-60*,153%
Cc1ccc(C2CCN(C(=S)NC3CCCCC3)C2)cc1 (stereo not drawn),?,18µM*,?,?,30,?
O=C(CCc1nc2ccccc2oc1=O)OCc1cccc(C(F)(F)F)c1,nt,nt,nt,nt,nt,2%
CCOc1ccc(-c2nc(C#N)c(N3CCN(Cc4ccccc4)CC3)o2)cc1,1%,12µM*,-6%,?,-5,6%
O=C(/C=C/C=C/c1ccco1)c1ccc(N2CCOCC2)cc1,nt,nt,nt,nt,nt,5µM*
Cc1ccc(Cn2cccc2/C=N/NC(=S)Nc2ccc(C)cc2)cc1,-21%,6.5µM*,?,4.6µM*,68,45µM*
Cc1ccc(-c2nc(C#N)c(NCCN3CCOCC3)o2)cc1,nt,nt,nt,nt,nt,3%
COC(=O)CCCC[C@@H]1O[C@H](CCc2ccccc2)Cc2[nH][nH]c(=O)c21,1%,?,5%,-18%,34,134%
CCCn1nc(NC(=O)COC)c2cc3cccc(C)c3nc21,2%,16µM*,0%,?,-20,2%
O=C(NCC(c1cccnc1)N1CCc2ccccc2C1)c1ccc(F)c(F)c1 (stereo not drawn),nt,7.3µM*,nt,8.2µM*,nt,4%
CCn1c2ccccc2c2nc3ccccc3nc21,-17%,18µM*,-17%,?,-12,nt
Clc1cccc(-c2nc3ccc(Cl)cn3c2Cc2ccccc2)c1,-21%,16µM*,?,?,20,24%
CC(=O)Nc1ccc(CN(CCN2CCCCC2)CC2CCCN(C3CCCC3)C2)cc1 (stereo not drawn),nt,nt,nt,nt,nt,3%
SMILES,HT1080-NT tox,TDP1 cell noCPT,HT1080 IDH1KD tx,DT40 TDP1 CPT,IL1B secr inh,12-LOX inh
Cc1oc(CC(C)C)cc1C(=O)Nc1cccc2ccccc12,-23%,-30%,?,-29%,13,?
CN1CCN(C(=O)C2CCN(c3nc(Cl)nc4nc[nH]c34)CC2)CC1,nt,nt,nt,nt,nt,0%
CN1CCN(C(=O)c2cccc(COc3cc(Cl)ccc3Cl)c2)CC1,?,22µM*,-7%,?,-14,-2%
COc1ccc(CCNc2cc(C)nc3c(-c4ccc(Cl)cc4)cnn23)cc1OC,?,16µM*,-28%,21µM*,-15,-9%
COc1ccc2[nH]cc(C3C(NC(=O)c4ccccc4)=C(C)Nc4ncnn43)c2c1 (stereo not drawn),nt,nt,nt,nt,nt,14%
NC1=NC(c2cn(-c3ccccc3)nc2-c2cccs2)n2c(nc3ccccc32)N1 (stereo not drawn),18µM*,-1%,?,?,-8,?
CC(C)(C)c1cc(C(=O)OCCN2CCCCC2)cc(C(C)(C)C)c1,nt,nt,nt,nt,nt,7.1µM*
COc1ccc(OC)c(NC2=NC3(CCCCC3)N=C(N)N2)c1,-15%,-8%,-22%,-2%,-11,5%
CCC(C)c1ccc(NC(=O)COc2c(F)c(F)c(C(F)(F)F)c(F)c2F)cc1 (stereo not drawn),-13%,?,-8%,?,-77*,-9%
COc1ccc(CCNC(=O)c2ccc(OCc3c(C)noc3C)c(OC)c2)cc1,-5%,-4%,-2%,14%,33,-1%
CN(CCNC(=O)NC1CCCC(C(F)(F)F)C1)Cc1ccccc1 (stereo not drawn),nt,nt,nt,nt,nt,-4%
CCO[C@H]1CN(c2cc(C)nc(-c3ccccc3O)n2)C[C@@H]1O,nt,nt,nt,nt,nt,63%
CCn1c2ccccc2c2nc3cc(OC)c(OC)cc3nc21,?,13µM*,?,13µM*,-52*,?
CN(Cc1ccccc1)c1nc2c(c(=O)[nH]c(=O)n2C)n1CCCc1ccccc1,?,35µM*,-19%,29µM*,-54*,?
